Among the data in the supplement of paper PMC4206467 are ATP content values, retold here.

Molecules are shown by their SMILES.

For this experiment, the system named is Perkinsus marinus PRA240. Nature of the experiment: ATP content (proliferation) relative to DMSO control; higher = more parasite growth (less inhibition). The note with it: 20 µM; 4 days. The protocol:
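Perkinsus marinus PRA240 trophozoites (2-5x10^6 cells/ml, 100 µl, 96-well) were exposed once to MMV Malaria Box compounds at 20 µM (0.1% DMSO) in triplicate. ATP content (ATPlite bioluminescence) was read at day 4 post-exposure and normalised to DMSO + cells control wells (100% activity). Compounds were identified by joining plate and well to the Malaria Box list.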
As to `COc1ccccc1N1CCN(C(CNS(=O)(=O)c2ccc(Cl)cc2)c2cccnc2)CC1` (stereo not given), the ATP content is 111%.

Regarding `CCOc1cccc(C(=O)Nc2ccc(-c3nc4ccccc4[nH]3)cc2)c1`, the ATP content was 143%. In turn, `CCCCc1ccc(NS(=O)(=O)c2cc3c4c(c2)CCN4C(=O)CC3)cc1` gave an ATP content of 115%. For `COc1ccc(C(=O)Nc2ccc(Cl)cc2C(=O)Nc2ccncc2)cc1`, the ATP content was found to be 106%. `COc1ccc(N2CCN(C(CNC(=O)CC(C)(C)C)c3ccc4c(c3)OCO4)CC2)cc1` (stereo not given) returned an ATP content of 211%. The compound `Cc1c(C)n(CC(O)CNC2CCCCC2C)c2ccccc12` (stereo not given) showed an ATP content of 106%. With `CC(C)=CCN1CCC(C(=O)Nc2ccc(-c3nc4ccccc4[nH]3)cc2)CC1` the figure was 81.5%; with `COc1cccc(NC(=O)Cn2c(C)c(C#N)c3ccccc32)c1`, 110%.

`COCCNC(=O)c1ccc(OC2CCN(Cc3ccc(F)c(F)c3)CC2)c(Cl)c1`: the ATP content amounted to 86.4%. With `Cc1ccc(C2CC(C(F)(F)F)n3nc(C(=O)N4CCN(C(c5ccccc5)c5ccccc5)CC4)cc3N2)cc1` (stereo not given) the figure was 144%. For `Cc1ccc(CSCc2ccc(C(=O)NC3CC3)o2)cc1`, the ATP content turned out to be 54.8%.

`CCc1ccc(Nc2cc(C)nc3nc(C)nn23)cc1`: the ATP content was found to be 139%. Compound `CCCCCCc1cc2cc(-c3nc4ccccc4[nH]3)c(=Nc3ccccc3C)oc2cc1O` came in with an ATP content of 121%. In the case of `COc1ccc(-c2nc(N3CCN(C(=O)C4CCCCC4)CC3)c3c4c(sc3n2)CCCC4)cc1` it was 69.7%. For the compound `O=C(NCCCN1CCC(N2CCCCC2)CC1)C1=Cc2cc(Br)ccc2OC1`, the ATP content was 224%.

In turn, `CC(Oc1ccc(NC(=O)c2cccs2)cc1)C(=O)c1ccc(Cl)cc1` (stereo not given) returned an ATP content of 55.4%. With `COCCNCC(O)Cn1c2ccc(Cl)cc2c2cc(Cl)ccc21` (stereo not given) the figure was 143%; with `CCOc1ccccc1NC(=O)CN1CCN(C(=O)c2ccco2)CC1`, 66.6%; with `O=C1c2ccccc2C2=Nc3ccccc3SC(c3cccc(F)c3)C12` (stereo not given), 36.8%. The compound `COCCn1c(C)nc2ccccc2c1=O` returned an ATP content of 130%. In the case of `Cc1ccc2c(C)nc(Nc3nc(C)cc(-c4ccccc4)n3)nc2c1` it was 93%; in that of `CCOC(=O)C1=C(C)N=c2sc(=Cc3ccccc3O)c(=O)n2C1c1ccc(OC)c2ccccc12` (stereo not given), 196%. With `Oc1ccccc1CN1CCN(C(c2ccccc2)c2ccccc2)CC1` the figure was 128%. With `COc1ccc(CCNC(=O)c2cc(S(=O)(=O)N3CC(C)CC(C)C3)ccc2Sc2ccc(F)cc2)cc1OC` (stereo not given) the figure was 160%. As for `CCOC(=O)c1c(C)n(-c2ccccc2)c2ccc(OC(=O)c3cc(OC)c(OC)c(OC)c3)cc12`, the ATP content was 141%. With `O=C(NC1CCN(Cc2ccccc2)CC1)c1cc(-c2cccnc2)nc2ccc(Cl)cc12` the figure was 137%. `CCCc1c(C)nc2ccccc2c1O` displayed an ATP content of 28.8%.

`COc1ccc(CCN2CCC(CN(C)Cc3cnn(-c4ccccc4)c3)CC2)cc1` registered an ATP content of 110%. With `Cc1cc(C)c2nc(N3CCC(C(=O)NCCCN4CCC(N5CCCCC5)CC4)CC3)sc2c1` the figure was 135%; with `COc1ccc2nc(C)cc(Nc3cccc(O)c3)c2c1`, 109%; with `CC(=O)c1sc(NC(=O)Nc2ccc(C)cc2C)nc1C`, 68.1%. In turn, `CCOc1ccc(-n2cc(-c3ccccc3)c3c(SCc4cc(C)ccc4C)ncnc32)cc1` registered an ATP content of 171%. In the case of `Cn1c(=O)c2cc(C(=O)NCCCN3CCCCCC3)sc2c2ccccc21` it was 86.3%; in that of `COc1cccc(O)c1CN1CCC2(CCCN(Cc3ccc(F)cc3)C2)C1` (stereo not given), 70.7%.

`CCOc1c(Br)cc(C2C(C(=O)OC)=CN(C)C=C2C(=O)OC)cc1OC` came in with an ATP content of 123%.

As for `COc1cc2c(cc1OC)C1=NNC(=O)C1=NC(C)(C)C2`, the ATP content is 42.2%. For the compound `COc1ccc(C2N(C)c3ccccc3N2C)cc1`, the ATP content was 101%.

With `COc1ccc(C(=O)C2CC2c2ccc(Cl)cc2)cc1` (stereo not given), the ATP content is 199%. In turn, `CCCCc1c(CCC)c(=N)c2ccccc2n1C` yielded an ATP content of 95.4%. `O=C(Nc1ccc(CN2CCOCC2)cc1)c1ccc(-c2ccc(Br)cc2)o1`: the ATP content turned out to be 89.4%.
